Shown are actives, neighbours in structure and some others; about 4% of the full set was active somewhere.
Rv3671c inh: Rv3671c (M. tuberculosis) protease inhibition. inhibition, % at 5.96 µM. hit rate 0.048% among 320,000. P9WHR9; in the data active = inhibition above about 38%;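 also: extracellular domain of Rv3671c used as enzyme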
RecA intein inh: blocks M. tuberculosis RecA intein splicing | P9WHJ3 | cell-free RecA intein splicing, fluorescence | inhibition, % (no concentration beside the values) | hit rate 0.75% among 290,000; in the data active = inhibition above about 30%
Mtb FBA inh: inhibits M. tuberculosis FBA enzyme | hit rate 2.3% among 360,000 | AID 588726 | purified M. tuberculosis FBA, fluorescence read-out | P9WQA3 | inhibition, % at 1 µM
Mtb betalactam: beta-lactam sensitization of Mtb H37Rv. M. tuberculosis H37Rv growth with meropenem, percent inhibition. inhibition, % at 25 µM. hit rate 0.27% among 330,000. AID 434955; call rule not given here;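 also: growth measured after seven days incubation then overnight dye step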
GDH-TPI counter-1: inhibits GDH-TPI coupling enzymes, artifact for Mtb FBA screen | GDH-TPI coupled enzyme counterscreen, NADH absorbance | hit rate 1.2% among 360,000 | AID 588335 | inhibition, % at 4.8 µM; in the data active = inhibition above about 30%
Mtb UGM inh: inhibitors of M. tuberculosis UDP-galactopyranose mutase | P9WIQ1 | purified UGM, fluorescence polarization probe displacement | inhibition, % at 10 µM | hit rate 0.06% among 320,000; in the data active = inhibition above about 10%, passing the limit was not always enough
Mtb FBA confirm: confirmation of M. tuberculosis fructose-bisphosphate aldolase inhibitors; shares compounds with Mtb FBA inh; purified M. tuberculosis FBA, fluorescence read-out; inhibition, % at 1 µM; hit rate 78% among 5,600
GDH-TPI counter-2: inhibits GDH-TPI coupling enzymes, flagging Mtb FBA hits; shares compounds with Mtb FBA inh; GDH-TPI coupled enzyme counterscreen, fluorescence; inhibition, % at 1 µM; hit rate 81% among 5,600; AID 652141; in the data active = inhibition above about 10%
GDH-TPI DR: GDH-TPI dose response counter-screen for Mtb FBA; shares compounds with Mtb FBA inh; GDH-TPI coupled enzyme assay, fluorescence, artifact counterscreen; IC50, µM; hit rate 79% among 170; AID 652145; call rule not given here
A number is an active result; 0 = inactive; - = no result given; + = active, no number. Rule as the data show it, unless noted: active = inhibition above about 27%; inactive = the rest.

SMILES	Rv3671c inh	RecA intein inh	Mtb FBA inh	Mtb betalactam	GDH-TPI counter-1	Mtb UGM inh	Mtb FBA confirm	GDH-TPI counter-2	others
CCCc1cc(=O)oc2cc(C)cc(OCC(=O)Nc3ccccn3)c12	0	0	0	0	0	0	-	-
Cc1onc(-c2ccccc2Cl)c1C(N)=O	0	0	0	0	0	0	-	-
Cc1ccnc(NS(=O)(=O)Cc2ccccc2)c1	0	0	44.5	0	0	0	103.4	67.7
CCCCN(C)CCNC(=O)c1cc2c(-c3cccc(OC)c3)nn(C)c2s1	0	0	41.5	0	0	0	46.5	27.4
O=C(Nc1ccc(Cl)cn1)c1cc2c(s1)-c1ccccc1OC2	0	0	47	0	0	0	0	20
Cc1cc(OC(C)C(=O)NCCN2CCOCC2)c2c(C)cc(=O)oc2c1 (configuration not stated)	0	0	32.6	0	0	0	75.5	63.6
CC(C)N(Cc1ccccc1)C(=O)COC(=O)c1ccc2c(c1)OCCO2	0	-	0	0	0	0	-	-
CCOC(=O)N1CCC(NC(=O)CSCc2nc(-c3ccc(C)cc3)oc2C)CC1	0	0	51.5	0	0	0	0	20.0
Cc1cc(=O)oc2c(C)c(OCC(=O)N3C[C@H]4C[C@@H](C3)c3cccc(=O)n3C4)ccc12	0	0	0	0	0	0	-	-
O=c1c(/C=N/N2CCOCC2)c(O)n(-c2ccccc2)c(=S)n1-c1ccccc1	0	0	0	0	0	0	-	-
COc1ccc([N+](=O)[O-])cc1NC(=O)CCN1CCN(c2ccccc2OC)CC1	0	0	0	0	0	0	-	-
O=C(N/N=C/c1ccc([N+](=O)[O-])o1)C(=O)Nc1ccc(C(=O)O)cc1	0	0	0	0	0	0	-	-
CCC1=C(OC(=O)N(CC)CC)N2C(=O)OC(=NCCc3c[nH]c4ccccc34)[C@]2(C)[C@H]2C1=CC[C@H]1C(=O)N(CC(=O)OC)C(=O)[C@H]12	0	0	0	0	0	0	-	-
CNC(=O)c1cc2c(-c3ccccc3)nn(C)c2s1	0	0	73	0	0	0	102	80
CCOC(=O)c1cc(-c2ccc(/C=C3/C(=O)N(c4ccc(C(=O)O)cc4)N=C3C)o2)ccc1Cl	0	0	0	0	0	0	-	-
CCOC(=O)CC[C@H](NC(=O)Cn1cnc2c(SC)nc(N)nc21)C(=O)OCC	0	-	0	0	0	0	-	-
O=C1N/C(=N/O)S/C1=C/c1cccc([N+](=O)[O-])c1	0	0	0	0	0	0	-	-
Cc1cc(OC(C)C(=O)NCCCN2CCOCC2)c2c(C)c(C)c(=O)oc2c1 (configuration not stated)	0	0	63.5	0	0	0	168.0	180.8
Cc1ccc(S(=O)(=O)n2c([N+](=O)[O-])cnc2C)cc1C	0	0	0	0	0	0	-	-
O=C(CCN1C(=O)c2cccc3cccc(c23)C1=O)NCC1CCCO1 (configuration not stated)	0	0	33.6	0	0	0	156.0	96.5
CN1C(=O)C(C(=O)NC(C)(C)C)C2c3ccccc3OC13CCCCC23 (configuration not stated)	0	0	0	0	0	0	-	-
O=C(O)c1cnn(-c2ccccc2)c1-c1ccccc1	0	0	0	0	0	0	-	-
COc1cc(C(=O)NCC(c2cccs2)N(C)C)cc(Cl)c1OC(C)C (configuration not stated)	0	0	0	0	0	0	-	-
O=C(Nc1nc2ccc(SC(F)F)cc2s1)c1ccc(NS(=O)(=O)c2ccc(F)c(F)c2)cc1	0	0	55	0	0	0	+	+
c1ccc(N2CC3CCc4ccccc4C3=N2)cc1 (configuration not stated)	0	-	58	0	0	0	46	31
SMILES	Rv3671c inh	RecA intein inh	Mtb FBA inh	Mtb betalactam	GDH-TPI counter-1	Mtb UGM inh	Mtb FBA confirm	GDH-TPI counter-2	others
Cc1cccc(NS(=O)(=O)c2cccc(C(=O)NCC(c3ccco3)N(C)C)c2)c1 (configuration not stated)	0	0	0	0	0	0	-	-
CCOc1c2ccc(C(=O)NCc3ccc(C)cc3)cc2nn1CCOC	0	0	44.0	0	0	0	142.2	117.5
CCN1C(=O)c2ccc(C(=O)Nc3cccc(C(=O)O)c3)cc2C1=O	0	0	0	0	0	0	-	-
COc1cccc(/C=C/c2nc(S(=O)(=O)c3ccccc3)c(N3CCC(C(N)=O)CC3)o2)c1	-	-	38.1	-	31.0	-	0	0	GDH-TPI DR=1.34
O=S(=O)(Nc1ccc(NS(=O)(=O)c2ccccc2)c2ccccc12)c1ccccc1	-	-	0	-	0	-	-	-
COc1cccc(-c2cc3nc(-c4ccccc4)cc(N4CCN(C(=O)c5ccoc5)CC4)n3n2)c1	-	-	62	-	0	-	151	102
Cc1c(NS(=O)(=O)c2ccc([N+](=O)[O-])cc2)c(=O)n(-c2ccccc2)n1C	0	0	0	0	0	0	-	-
O=C(Nc1nccs1)c1cc2c(s1)-c1ccccc1OC2	0	0	28	0	0	0	142	116
CCc1cc(=O)oc2cc(C)cc(OC(C)C(=O)NC3CCN(Cc4ccccc4)CC3)c12 (configuration not stated)	0	0	51	0	0	0	0	0	GDH-TPI DR=3

Screening data deposited in PubChem by several laboratories.
